Results as given in the supplement of paper PMC10849652.
Targets with a hit are over-represented here; the source holds about 7,900 in all. About 0.6% of all pairs of compound and target were hits.

Columns and labels:
Test in all cases: log2 fold change, soluble protein after heating vs DMSO (PISA); higher = thermal stabilisation; K562 cells, 10 uM, 30 min; active = over 0.2 and 3.5 SD of the protein, either way, in both replicates (recomputed)
[1] = compound: C1=CC=C(C=C1)[C@H](COC2=CC3=C(C=C2)NC(=O)N3)NC(=O)C4=CC=CN(C4=O)CC5=CC(=C(C=C5)F)F
Procedure, shortened: (§1)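 For each measurement, 10 μM compound was applied for 30 min to K562 cells at 2×10^6 cells/mL. Aliquots were heated for 3 min across 48°C-58°C, pooled, and extracted in PBS with 0.5% NP-40 at 4°C; the supernatant after 21,000xg for 90 min was soluble protein. This was quantified by TMTpro 16plex LC-MS/MS with channel sums equalised, and thermal stability was reported relative to control samples from duplicates, on a log2 fold-change scale.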

[2] = compound: CC1=C(SC2=C1C(=N[C@H](C3=NN=C(N32)C)CC(=O)N)C4=CC=C(C=C4)Cl)C
Procedure, shortened: as §1

[3] = compound: CC1=C2C(=CC=C1)N=C(N(C2=O)C3=CC=CC=C3C)CN4C=NC5=C(N=CN=C54)N
Procedure, shortened: as §1

[4] = compound: Cc1sc2c(c1C)C(c1ccc(Cl)cc1)=N[C@@H](CC(=O)OC(C)(C)C)c1nnc(C)n1-2
Procedure, shortened: as §1

[5] = compound: c1ccc([C@@H]2C[C@H]2NC2CCNCC2)cc1
Procedure, shortened: as §1

Measured: log2 fold change

SPG11 (UniProt Q96JI7)
inactive: [1] 0.095 | [2] 0.05 | [3] 0.444 | [4] 0.24 | [5] 0.083

TMBIM1 (UniProt Q969X1)
inactive: [1] 0.024 | [2] 0.206 | [3] 0.242 | [4] -0.005 | [5] 0.193

STARD3 (UniProt Q14849)
inactive: [1] 0.011 | [2] -0.036 | [3] 0.14 | [4] 0.066 | [5] -0.153

STK4 (UniProt Q13043)
inactive: [1] -0.008 | [2] 0.088 | [3] 0.057 | [4] 0.005 | [5] -0.001

SUGP1 (UniProt Q8IWZ8)
inactive: [1] 0 | [2] -0.001 | [3] 0.066 | [4] -0.046 | [5] 0.019

SPAG9 (UniProt O60271)
inactive: [1] -0.033 | [2] 0.002 | [3] 0.071 | [4] 0.024 | [5] -0.006

SNRPD3 (UniProt P62318)
inactive: [1] 0.035 | [2] -0.029 | [3] 0 | [4] 0.106 | [5] 0.036

TEX264 (UniProt Q9Y6I9)
inactive: [1] -0.024 | [2] 0.03 | [3] -0.072 | [4] -0.084 | [5] -0.02

SMAD9 (UniProt O15198)
inactive: [1] -0.104 | [2] 0.094 | [3] -0.001 | [4] 0.076 | [5] -0.054

SLC25A36 (UniProt Q96CQ1)
Sequence of UniProt Q96CQ1 (Q96CQ1 whole entry, looked up): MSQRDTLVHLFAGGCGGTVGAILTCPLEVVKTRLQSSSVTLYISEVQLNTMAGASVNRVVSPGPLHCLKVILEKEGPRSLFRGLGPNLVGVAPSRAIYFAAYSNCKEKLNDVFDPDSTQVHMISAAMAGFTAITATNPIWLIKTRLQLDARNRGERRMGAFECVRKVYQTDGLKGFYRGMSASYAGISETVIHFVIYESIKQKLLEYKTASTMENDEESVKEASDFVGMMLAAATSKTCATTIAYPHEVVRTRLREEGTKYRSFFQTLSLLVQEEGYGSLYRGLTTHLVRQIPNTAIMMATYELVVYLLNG
inactive: [1] 0.027 | [2] -0.041 | [3] -0.066 | [4] 0.051 | [5] -0.008

SMARCA5 (UniProt O60264)
inactive: [1] -0.168 | [2] 0.063 | [3] 0.105 | [4] -0.026 | [5] -0.006

SRPRA (UniProt P08240)
inactive: [1] 0.001 | [2] -0.032 | [3] 0.031 | [4] -0.061 | [5] -0.038

STEAP3 isoform 2 (UniProt Q658P3)
Sequence of UniProt Q658P3 (Q658P3 whole entry, looked up): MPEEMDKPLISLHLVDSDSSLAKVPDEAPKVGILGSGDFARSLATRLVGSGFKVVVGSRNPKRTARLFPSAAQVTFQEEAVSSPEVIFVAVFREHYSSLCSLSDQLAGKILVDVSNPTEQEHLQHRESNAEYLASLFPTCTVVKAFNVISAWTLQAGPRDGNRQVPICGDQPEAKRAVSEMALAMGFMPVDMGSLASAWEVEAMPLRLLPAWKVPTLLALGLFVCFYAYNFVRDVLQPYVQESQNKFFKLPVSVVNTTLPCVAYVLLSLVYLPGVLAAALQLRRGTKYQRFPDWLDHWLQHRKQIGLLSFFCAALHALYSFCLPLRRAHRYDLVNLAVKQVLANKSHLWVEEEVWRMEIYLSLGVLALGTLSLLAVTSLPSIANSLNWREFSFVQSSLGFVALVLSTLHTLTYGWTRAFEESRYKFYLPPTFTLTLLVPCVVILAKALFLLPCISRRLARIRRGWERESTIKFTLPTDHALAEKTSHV
inactive: [1] -0.011 | [2] 0 | [3] 0.022 | [4] -0.034 | [5] -0.04

TBC1D9B (UniProt Q66K14)
inactive: [1] -0.025 | [2] 0.093 | [3] 0.042 | [4] 0.02 | [5] -0.062

TCERG1 (UniProt O14776)
inactive: [1] -0.1 | [2] 0.106 | [3] 0.182 | [4] -0.065 | [5] -0.033

SMAD2 (UniProt Q15796)
Sequence of UniProt Q15796 (Q15796 whole entry, looked up): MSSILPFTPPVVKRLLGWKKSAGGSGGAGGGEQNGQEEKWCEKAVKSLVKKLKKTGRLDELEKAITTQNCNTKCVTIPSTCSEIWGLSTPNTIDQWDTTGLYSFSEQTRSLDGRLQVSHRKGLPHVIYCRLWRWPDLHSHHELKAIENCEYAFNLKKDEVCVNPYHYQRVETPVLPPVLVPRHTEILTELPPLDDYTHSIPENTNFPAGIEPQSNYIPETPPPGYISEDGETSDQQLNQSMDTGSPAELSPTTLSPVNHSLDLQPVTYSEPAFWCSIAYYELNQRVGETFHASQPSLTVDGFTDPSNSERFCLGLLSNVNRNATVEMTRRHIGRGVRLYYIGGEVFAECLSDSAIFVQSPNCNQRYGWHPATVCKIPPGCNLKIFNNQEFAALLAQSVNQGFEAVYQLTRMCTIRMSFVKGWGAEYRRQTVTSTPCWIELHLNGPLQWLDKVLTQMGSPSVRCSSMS
inactive: [1] -0.014 | [2] 0.022 | [3] 0.056 | [4] -0.02 | [5] -0.066

SLC7A6 (UniProt Q92536)
inactive: [1] -0.063 | [2] 0.023 | [3] 0.053 | [4] 0.012 | [5] 0.06

SRSF11 (UniProt Q05519)
inactive: [1] 0.008 | [2] 0.037 | [3] 0.044 | [4] -0.082 | [5] -0.028

STK38 (UniProt Q15208)
inactive: [1] -0.08 | [2] 0.045 | [3] 0.055 | [4] 0.028 | [5] -0.034

STK17B (UniProt O94768)
inactive: [1] 0.043

SLC44A2 isoform 2 (UniProt Q8IWA5)
inactive: [1] 0.002 | [2] 0.077 | [3] -0.022 | [4] -0.045 | [5] 0.065

STXBP2 isoform 3 (UniProt Q15833)
inactive: [1] -0.15 | [2] -0.05 | [3] 0.071 | [4] 0.031 | [5] -0.03

SUN2 (UniProt Q9UH99)
inactive: [1] 0.029 | [2] -0.004 | [3] -0.025 | [4] 0.025 | [5] -0.015

SSR3 isoform 2 (UniProt Q9UNL2)
inactive: [1] 0.016 | [2] -0.087 | [3] -0.107 | [4] -0.078 | [5] -0.168

TANK (UniProt Q92844)
inactive: [1] -0.001 | [2] -0.093 | [3] -0.019 | [4] 0.02 | [5] 0.026

STK25 (UniProt O00506)
inactive: [1] -0.022 | [2] 0.111 | [3] 0.015 | [4] -0.019 | [5] -0.016

TAOK3 (UniProt Q9H2K8)
inactive: [1] 0 | [2] 0.057 | [3] 0.002 | [4] -0.003 | [5] -0.024

TM9SF4 (UniProt Q92544)
inactive: [1] -0.038 | [2] 0.008 | [3] -0.001 | [4] -0.047 | [5] -0.032

SLC35B1 isoform 2 (UniProt P78383)
inactive: [1] -0.166 | [2] -0.233 | [3] 0.146 | [4] -0.215 | [5] 0.027

TCOF1 isoform 6 (UniProt Q13428)
inactive: [1] 0.209 | [2] 0.151 | [3] -0.251 | [4] 0.271 | [5] 0.029

SLC9A6 isoform 2 (UniProt Q92581)
inactive: [1] -0.007 | [2] 0.066 | [3] 0.068 | [4] -0.014 | [5] 0.047

TAF9 (UniProt Q16594)
inactive: [1] 0.046 | [2] -0.043 | [3] -0.114 | [4] 0.049 | [5] 0.019

STAT5B (UniProt P51692)
inactive: [1] 0.036 | [2] 0.08 | [3] 0.05 | [4] 0.033 | [5] 0.052

SREBF1 isoform 4 (UniProt P36956)
inactive: [1] 0.026

SLC7A6OS (UniProt Q96CW6)
inactive: [1] -0.026 | [2] -0.043 | [3] 0.03 | [4] 0.012 | [5] 0.032

TJP1 (UniProt Q07157)
inactive: [1] 0 | [2] 0.028 | [3] 0.069 | [4] 0.014 | [5] 0.023

SLC29A3 (UniProt Q9BZD2)
inactive: [1] 0.036 | [2] 0.033 | [3] 0.044 | [4] -0.352 | [5] 0.139

TIAL1 isoform 2 (UniProt Q01085)
inactive: [1] -0.023 | [2] 0.049 | [3] 0.015 | [4] 0.043 | [5] -0.024

TBK1 (UniProt Q9UHD2)
Sequence of UniProt Q9UHD2 (Q9UHD2 whole entry, looked up): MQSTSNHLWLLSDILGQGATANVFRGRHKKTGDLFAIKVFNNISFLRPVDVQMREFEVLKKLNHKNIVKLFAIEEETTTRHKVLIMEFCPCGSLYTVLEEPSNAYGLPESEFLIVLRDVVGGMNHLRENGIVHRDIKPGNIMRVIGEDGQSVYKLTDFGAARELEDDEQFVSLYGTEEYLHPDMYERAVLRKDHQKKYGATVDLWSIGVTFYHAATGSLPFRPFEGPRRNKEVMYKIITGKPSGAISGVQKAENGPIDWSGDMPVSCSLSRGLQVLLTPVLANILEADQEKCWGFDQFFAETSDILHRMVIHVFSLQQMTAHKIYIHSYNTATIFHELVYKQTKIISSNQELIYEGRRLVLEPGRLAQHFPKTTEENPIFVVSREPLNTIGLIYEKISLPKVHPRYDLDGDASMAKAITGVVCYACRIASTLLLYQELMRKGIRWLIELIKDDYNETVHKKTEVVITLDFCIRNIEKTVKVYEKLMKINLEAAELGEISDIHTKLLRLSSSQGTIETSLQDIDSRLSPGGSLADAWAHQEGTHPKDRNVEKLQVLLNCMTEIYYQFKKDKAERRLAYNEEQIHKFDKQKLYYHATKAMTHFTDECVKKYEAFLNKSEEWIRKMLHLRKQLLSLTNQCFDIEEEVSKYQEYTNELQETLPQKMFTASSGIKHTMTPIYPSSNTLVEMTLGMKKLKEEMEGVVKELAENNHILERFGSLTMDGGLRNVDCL
inactive: [1] -0.014 | [2] 0.007 | [3] 0.041 | [4] 0.011 | [5] -0.049

SUPT5H (UniProt O00267)
inactive: [1] -0.05 | [2] 0.109 | [3] 0.106 | [4] 0.001 | [5] -0.051

SNX12 isoform 1 (UniProt Q9UMY4)
Sequence of UniProt Q9UMY4 (Q9UMY4 whole entry, looked up): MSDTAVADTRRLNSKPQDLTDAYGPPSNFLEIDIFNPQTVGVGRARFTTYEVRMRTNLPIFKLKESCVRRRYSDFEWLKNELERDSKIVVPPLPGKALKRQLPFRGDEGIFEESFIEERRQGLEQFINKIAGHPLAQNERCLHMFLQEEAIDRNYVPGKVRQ
inactive: [1] 0.016 | [2] -0.009 | [3] 0.095 | [4] 0.026 | [5] 0.02

TFB2M (UniProt Q9H5Q4)
inactive: [1] -0.019 | [2] 0.035 | [3] 0.103 | [4] -0.019 | [5] -0.022

TBC1D10B (UniProt Q4KMP7)
inactive: [1] -0.021 | [2] 0.062 | [3] 0.014 | [4] -0.026 | [5] 0.006

SMCHD1 (UniProt A6NHR9)
Sequence of UniProt A6NHR9 (A6NHR9 whole entry, looked up): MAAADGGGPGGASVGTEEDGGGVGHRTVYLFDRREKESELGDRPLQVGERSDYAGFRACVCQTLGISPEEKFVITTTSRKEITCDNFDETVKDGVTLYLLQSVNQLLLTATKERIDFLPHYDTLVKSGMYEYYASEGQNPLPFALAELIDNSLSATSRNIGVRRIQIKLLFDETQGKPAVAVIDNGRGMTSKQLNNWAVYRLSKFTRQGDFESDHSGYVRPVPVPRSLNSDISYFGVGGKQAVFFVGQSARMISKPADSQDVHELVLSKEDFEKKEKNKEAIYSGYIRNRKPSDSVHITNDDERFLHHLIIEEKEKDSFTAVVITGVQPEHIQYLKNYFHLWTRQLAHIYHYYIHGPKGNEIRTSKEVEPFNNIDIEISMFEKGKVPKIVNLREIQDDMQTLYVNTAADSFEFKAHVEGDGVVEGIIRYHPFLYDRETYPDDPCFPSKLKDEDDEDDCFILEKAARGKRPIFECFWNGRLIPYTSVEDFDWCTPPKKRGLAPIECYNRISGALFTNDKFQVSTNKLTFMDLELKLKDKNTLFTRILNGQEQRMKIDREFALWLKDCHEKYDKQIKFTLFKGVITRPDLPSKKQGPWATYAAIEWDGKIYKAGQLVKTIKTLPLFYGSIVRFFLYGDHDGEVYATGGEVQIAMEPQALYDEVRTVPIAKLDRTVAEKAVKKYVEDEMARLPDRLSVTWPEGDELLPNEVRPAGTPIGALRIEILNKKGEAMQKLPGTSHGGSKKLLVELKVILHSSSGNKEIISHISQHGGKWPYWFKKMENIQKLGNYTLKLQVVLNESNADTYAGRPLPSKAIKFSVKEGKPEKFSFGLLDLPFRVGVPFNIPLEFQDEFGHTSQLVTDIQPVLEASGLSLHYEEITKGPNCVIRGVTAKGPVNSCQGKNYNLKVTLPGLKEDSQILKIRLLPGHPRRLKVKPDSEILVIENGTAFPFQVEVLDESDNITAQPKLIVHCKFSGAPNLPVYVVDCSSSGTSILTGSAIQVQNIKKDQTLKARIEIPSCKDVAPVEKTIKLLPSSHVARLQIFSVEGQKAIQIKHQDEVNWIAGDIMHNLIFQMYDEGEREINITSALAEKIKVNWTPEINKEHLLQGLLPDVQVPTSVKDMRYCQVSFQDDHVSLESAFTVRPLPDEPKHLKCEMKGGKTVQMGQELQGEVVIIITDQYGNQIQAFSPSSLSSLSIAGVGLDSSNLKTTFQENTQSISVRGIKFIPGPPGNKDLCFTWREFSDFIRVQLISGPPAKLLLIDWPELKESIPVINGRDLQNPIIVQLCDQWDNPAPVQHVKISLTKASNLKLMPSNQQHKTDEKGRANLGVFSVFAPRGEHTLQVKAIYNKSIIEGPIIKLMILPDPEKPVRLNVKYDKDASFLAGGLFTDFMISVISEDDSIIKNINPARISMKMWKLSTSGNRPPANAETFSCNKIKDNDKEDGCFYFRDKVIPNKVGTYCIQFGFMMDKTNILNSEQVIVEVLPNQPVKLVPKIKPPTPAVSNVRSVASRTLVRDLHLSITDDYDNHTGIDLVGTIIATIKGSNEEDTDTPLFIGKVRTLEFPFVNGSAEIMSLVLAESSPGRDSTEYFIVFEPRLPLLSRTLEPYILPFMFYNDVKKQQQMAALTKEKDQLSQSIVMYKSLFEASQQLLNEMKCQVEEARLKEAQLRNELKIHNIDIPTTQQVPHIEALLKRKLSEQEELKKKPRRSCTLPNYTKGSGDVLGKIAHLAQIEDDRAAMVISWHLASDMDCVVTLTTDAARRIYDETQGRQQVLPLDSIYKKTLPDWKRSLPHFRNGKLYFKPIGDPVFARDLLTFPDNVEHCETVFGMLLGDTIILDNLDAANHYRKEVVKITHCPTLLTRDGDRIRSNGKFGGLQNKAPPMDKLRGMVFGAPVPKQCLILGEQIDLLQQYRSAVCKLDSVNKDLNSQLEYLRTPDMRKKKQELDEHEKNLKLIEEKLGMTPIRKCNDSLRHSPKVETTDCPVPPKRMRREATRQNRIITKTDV
inactive: [1] 0.129 | [2] 0.141 | [3] 0.063 | [4] 0.01 | [5] 0.036

SNX3 (UniProt O60493)
inactive: [1] -0.057 | [2] 0 | [3] 0.105 | [4] -0.006 | [5] -0.064

TAX1BP1 (UniProt Q86VP1)
inactive: [1] -0.008 | [2] 0.09 | [3] 0.042 | [4] 0.029 | [5] -0.007

SUMO1 (UniProt P63165)
Sequence of UniProt P63165 (P63165 whole entry, looked up): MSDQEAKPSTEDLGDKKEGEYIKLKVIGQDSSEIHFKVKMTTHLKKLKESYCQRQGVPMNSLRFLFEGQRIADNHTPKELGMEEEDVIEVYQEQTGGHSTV
inactive: [1] -0.004 | [2] -0.097 | [3] -0.048 | [4] 0.231 | [5] 0.152

SRI (UniProt P30626)
inactive: [1] -0.034 | [2] 0.111 | [3] 0.043 | [4] -0.093 | [5] -0.064

SYF2 (UniProt O95926)
inactive: [1] 0.032 | [2] 0.029 | [3] -0.077 | [4] 0.145 | [5] 0.065

SLC27A1 (UniProt Q6PCB7)
inactive: [1] -0.02 | [2] 0.161 | [3] 0.293 | [4] 0.11 | [5] -0.029

STAT6 (UniProt P42226)
inactive: [1] -0.02 | [2] -0.019 | [3] 0.198 | [4] 0.009 | [5] -0.015

SNX6 (UniProt Q9UNH7)
inactive: [1] -0.037 | [2] 0.039 | [3] 0.053 | [4] 0.012 | [5] -0.11

SRP72 (UniProt O76094)
Sequence of UniProt O76094 (O76094 whole entry, looked up): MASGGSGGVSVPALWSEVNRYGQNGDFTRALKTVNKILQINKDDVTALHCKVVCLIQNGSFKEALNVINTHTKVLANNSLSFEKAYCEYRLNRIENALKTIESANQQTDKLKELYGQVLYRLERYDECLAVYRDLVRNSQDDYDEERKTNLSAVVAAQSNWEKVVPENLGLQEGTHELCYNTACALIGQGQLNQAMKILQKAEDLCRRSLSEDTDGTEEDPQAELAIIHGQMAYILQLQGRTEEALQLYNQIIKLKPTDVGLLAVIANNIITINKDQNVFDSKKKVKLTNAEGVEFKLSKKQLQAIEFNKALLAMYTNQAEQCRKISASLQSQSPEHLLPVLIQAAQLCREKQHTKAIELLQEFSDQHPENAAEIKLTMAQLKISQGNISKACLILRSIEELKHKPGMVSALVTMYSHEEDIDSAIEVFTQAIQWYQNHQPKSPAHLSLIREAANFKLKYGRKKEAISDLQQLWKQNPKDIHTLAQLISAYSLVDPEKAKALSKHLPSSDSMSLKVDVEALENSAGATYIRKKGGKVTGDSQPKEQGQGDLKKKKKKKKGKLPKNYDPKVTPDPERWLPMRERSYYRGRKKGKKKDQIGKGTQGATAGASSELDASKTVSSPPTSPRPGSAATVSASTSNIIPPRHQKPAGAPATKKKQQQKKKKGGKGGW
inactive: [1] -0.068 | [2] -0.016 | [3] 0.047 | [4] 0.097 | [5] -0.016

SPIRE1 (UniProt Q08AE8)
inactive: [1] 0.079 | [2] 0.002 | [3] 0.196 | [4] -0.01 | [5] 0.075
